We go through 56 compounds from PMC4336329 (PLoS ONE, 2015).

The campaign covered roughly 310,000 compounds. About 14,000 (4.5%) showed an effect of 50% or more. Effects have a minus sign here. The sample holds strong results, similar compounds and a random draw of the others, so the mix is not that of the screen.
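Further: peak tail current of the secondary pulse compared with the same well before compound.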

Chain of human ether-à-go-go-related gene (hERG) potassium channel (Q12809 whole entry, looked up): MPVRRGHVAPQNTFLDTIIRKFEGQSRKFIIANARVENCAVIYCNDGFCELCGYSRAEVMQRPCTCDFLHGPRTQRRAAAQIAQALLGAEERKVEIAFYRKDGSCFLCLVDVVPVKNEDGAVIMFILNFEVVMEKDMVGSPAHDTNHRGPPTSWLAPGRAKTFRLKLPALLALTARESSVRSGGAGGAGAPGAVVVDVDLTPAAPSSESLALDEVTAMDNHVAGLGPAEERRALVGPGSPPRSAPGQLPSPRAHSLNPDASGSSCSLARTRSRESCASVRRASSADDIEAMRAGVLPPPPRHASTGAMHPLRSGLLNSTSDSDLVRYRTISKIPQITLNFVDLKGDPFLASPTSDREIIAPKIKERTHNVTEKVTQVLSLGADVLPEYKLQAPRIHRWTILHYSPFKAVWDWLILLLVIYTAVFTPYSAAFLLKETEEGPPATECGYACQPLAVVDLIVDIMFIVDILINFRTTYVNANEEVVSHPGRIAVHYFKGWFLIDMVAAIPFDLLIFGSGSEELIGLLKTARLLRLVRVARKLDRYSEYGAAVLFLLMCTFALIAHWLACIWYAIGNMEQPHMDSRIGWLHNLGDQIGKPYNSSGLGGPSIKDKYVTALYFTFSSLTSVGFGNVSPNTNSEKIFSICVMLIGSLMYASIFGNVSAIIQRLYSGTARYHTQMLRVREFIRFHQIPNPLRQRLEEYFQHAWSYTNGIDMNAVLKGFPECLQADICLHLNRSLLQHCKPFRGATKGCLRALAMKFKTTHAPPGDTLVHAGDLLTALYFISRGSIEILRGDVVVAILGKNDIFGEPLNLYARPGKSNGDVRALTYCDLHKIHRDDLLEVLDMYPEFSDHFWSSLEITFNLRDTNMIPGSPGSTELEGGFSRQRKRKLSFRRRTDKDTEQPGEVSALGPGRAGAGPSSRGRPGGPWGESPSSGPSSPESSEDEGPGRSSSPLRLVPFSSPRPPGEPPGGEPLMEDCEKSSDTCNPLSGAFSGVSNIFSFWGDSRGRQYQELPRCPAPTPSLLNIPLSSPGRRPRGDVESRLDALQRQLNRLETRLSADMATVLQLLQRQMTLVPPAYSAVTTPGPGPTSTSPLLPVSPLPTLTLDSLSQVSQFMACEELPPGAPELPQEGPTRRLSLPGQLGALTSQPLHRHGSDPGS

This experiment has as its target human ether-à-go-go-related gene (hERG) potassium channel (human, UniProt Q12809). Briefly: primary screen, population patch clamp on CHO cells stably expressing hERG; higher = less effect of the substance.
For `CC(C)CCN(Cc1ccco1)S(=O)(=O)c1csc(C(N)=O)c1`, the “hERG current change (%, negative = inhibition) at 10uM” value amounted to -14.9%. Turning to `CCOc1ccc(CN2CCC(n3nccc3NC(=O)CCCc3ccccc3)CC2)cc1`, the “hERG current change (%, negative = inhibition) at 10uM” value is -78.2%. Take `O=[N+]([O-])c1ccccc1C1Nc2cccc3cccc(c23)N1`: the “hERG current change (%, negative = inhibition) at 10uM” value was 11.8%. The result for `COc1ccc(NS(=O)(=O)c2ccc(O)c(C(=O)OCC(=O)N3CCCCC3)c2)cc1` reads -7.02%. The same measure for `Cc1cccc(OCC(O)CN2CCc3ccccc3C2)c1.Cl` (centres unmarked): -38%; for `O=[N+]([O-])c1cccc(S(=O)(=O)[N-]c2nc3ccccc3nc2-n2cc[n+](Cc3ccccc3)c2)c1`: -5.11%. The same measure for `O=C(Nc1nc2ccccc2[nH]1)c1cccc(Cl)c1`: 17.5%; for `CC(=O)c1cccc(NC(=O)N2CC(C)OC(C)C2)c1` (centres unmarked): 10.4%; for `CN(C(=O)c1ccno1)c1nnc(-c2cnccn2)s1`: 6.99%. In the case of `NC(=O)C1(NC(=O)[C@@H]2CC3(CC(c4cccc(NC(=O)[C@@H]5CCC(=O)N5)c4)=NO3)CN2C(=O)c2ccccc2)CC1` (some centres unmarked), the “hERG current change (%, negative = inhibition) at 10uM” value is listed as 1.96%. The result for `O=c1cc(-c2ccccc2)nc(N2CCCCC2)[nH]1` reads -13.7%; that for `COc1ccc(S(=O)(=O)NCc2cc(=O)n(C)c(=O)n2C)cc1C`, 22.6%. `COc1ccc(OCC(O)CNC2CCCC2)cc1.Cl` (centres unmarked): the “hERG current change (%, negative = inhibition) at 10uM” value is on record as 12.8%. With `O=C(CN1C(=O)/C(=C/c2ccco2)SC1=S)Nc1ccc(O)c(C(=O)O)c1`, the “hERG current change (%, negative = inhibition) at 10uM” value amounted to 25.2%. The same measure for `CC1CCCCC1NC(=O)COc1ncnc2sccc12` (centres unmarked): 3.61%; for `Cc1ccc(NC(=S)NCCN(C2CCCCC2)C2CCCC2)cc1C`: -68.1%. The same measure for `Cn1nccc1C(=O)Nc1ccc(OC(=O)c2ccnn2C)cc1`: -6.68%. The result for `CCOCCCn1c(=NC(=O)c2cccnc2)c(C(=O)OCC)cc2c(=O)n3ccccc3nc21` reads -70.1%; that for `COc1cccc(-c2ccc(NC(=O)C3CCCN(Cc4cnn(C)c4C)C3)cc2)c1` (centres unmarked), 0.939%; that for `COc1ccc(NC(=O)c2ccc(S(=O)(=O)N3CCCC3)cc2)cc1OC`, -158%.

Regarding `COc1ccc(NC(=O)C2CCCN(c3cnccn3)C2)c(OC)c1` (centres unmarked), the “hERG current change (%, negative = inhibition) at 10uM” value is recorded as 21.4%. The same measure for `Cc1nc2cc(NC(=O)Nc3cccc4ccccc34)ccc2n1C`: 2.53%. The result for `Cc1cccc(NC(=O)CSc2nnc(C3CC3)n2CC2CCCO2)c1` (centres unmarked) reads -14.9%; that for `COC(=O)C1=C(C)OC(N)=C(C#N)C1c1cc2cccc(C)c2nc1Cl` (centres unmarked), -5.39%. The result for `Cc1cc(C)c(CN2CCN(Cc3ccc(C)o3)C(CCO)C2)c(-n2cccn2)c1` (centres unmarked) reads -76.4%; that for `COCCSc1nnc(NS(=O)(=O)c2ccc(F)cc2)s1`, 3.84%; that for `O=C(Nc1ccccc1)NC1CCN(CCCN2C(=O)c3ccccc3C2=O)CC1`, -61.4%. For `CS(=O)(=O)c1ccc(Oc2ccc(-c3nnco3)cc2)c([N+](=O)[O-])c1`, the “hERG current change (%, negative = inhibition) at 10uM” value was -7.35%. Turning to `CC(C)(C)c1nnc(NC(=O)CCS(=O)(=O)c2ccccc2)s1`, the “hERG current change (%, negative = inhibition) at 10uM” value is listed as 5.03%. The result for `Cc1ccc2c(C)c(C(=O)Nc3ccc(S(N)(=O)=O)cc3)oc2c1C` reads 31.2%. The result for `O=C(CSc1nc2[nH]ncc2c(=O)[nH]1)Nc1ccc(Cl)c(Cl)c1` reads 6.06%; that for `CCc1cc2c(=O)n(Cc3ccco3)c(SCC(=O)NCC3CCCO3)nc2s1` (centres unmarked), -70.2%; that for `CCCCC(c1nnnn1C1CCCC1)N1CCN(C(=O)c2ccco2)CC1.Cl` (centres unmarked), -47%. The same measure for `Cc1nc2ccc(S(=O)(=O)NCC(=O)N3CCc4ccccc4C3)cc2s1`: 0.862%; for `CCCn1c(SCC(=O)NCc2ccco2)nnc1-c1ccncc1`: 19.9%. With `CCC(C)NC(=O)c1cnn2c1NC(c1cccs1)CC2C(F)(F)F` (centres unmarked), the “hERG current change (%, negative = inhibition) at 10uM” value was -11.3%. The same measure for `CCOC(=O)COc1ccc(S(=O)(=O)NCc2ccco2)cc1`: -1.53%; for `Cc1ccc(NC(=O)CSCc2ccco2)cc1`: 21.7%; for `COc1ccc(CN(C)Cc2c(O)ccc3cc(Br)ccc23)cc1OC`: -37.3%. The result for `CC1CCC(NC(=O)c2ccc3snnc3c2)CC1` (centres unmarked) reads 21.3%; that for `O=[N+]([O-])c1ccc(-c2nc(=S)c3c(o2)CCCC3)cc1`, -6.53%. The same measure for `CC(C)CCN1CCN(Cc2cccn2-c2nccs2)CC1CCO` (centres unmarked): -52.1%; for `COC(=O)c1ccc(Cn2nnc3c(=O)[nH]c(C4CCN(S(=O)(=O)c5ccc(F)cc5)CC4)nc32)cc1`: -70.3%. For the compound `COc1cccc(C(=O)/C=C/c2ccc(N3CCCCC3)c([N+](=O)[O-])c2)c1`, the “hERG current change (%, negative = inhibition) at 10uM” value came to -3.01%. As to `Cc1nn(-c2ccccc2)c(Cl)c1/C=N/Nc1ccc(Cl)c(C(=O)O)c1`, the “hERG current change (%, negative = inhibition) at 10uM” value was determined as 21.3%. The result for `CCCCS(=O)CC(COc1ccc(Cl)cc1)OC(=O)c1ccccc1` (centres unmarked) reads -56.3%; that for `O=C(c1ccco1)N1CCN(Cc2c(F)cccc2Cl)CC1`, -9.87%. For the compound `COc1ccc(CCN2C(=O)c3ccccc3NC2c2cc(Cl)c(O)c(OC)c2)cc1` (centres unmarked), the “hERG current change (%, negative = inhibition) at 10uM” value is given as -4.85%. Take `Cc1n[nH]c(C)c1CCNC(=O)C1CCC(=O)N(CCc2cccc(F)c2)C1` (centres unmarked): the “hERG current change (%, negative = inhibition) at 10uM” value was 9.63%. On to `CCOC(=O)C1(CCc2ccccc2)CCN(Cc2nccn2CC)CC1`, for which the “hERG current change (%, negative = inhibition) at 10uM” value is -66.2%. As to `CN1CCc2c(sc(NC(=O)c3ccc(S(=O)(=O)N4CCCCCC4)cc3)c2C(N)=O)C1`, the “hERG current change (%, negative = inhibition) at 10uM” value was 5.51%. The result for `COc1cccc(C2C(C#N)=C(N)Oc3cc(C)n(Cc4ccccn4)c(=O)c32)c1OC` (centres unmarked) reads 3.7%; that for `Br.CCOC(=O)CN1C2=NCCN2c2ccccc21`, 18.1%; that for `CC(C)C[C@H](NC(=O)NCCC1=CCCCC1)C(=O)O`, -4.82%. On to `CCOC(=O)N1CCN(S(=O)(=O)c2c(C)cc(C)cc2C)CC1`, for which the “hERG current change (%, negative = inhibition) at 10uM” value was -5.61%. The result for `CSCCC(NC(=O)c1ccco1)C(=O)N1CCCCCCC1` (centres unmarked) reads -4.39%.
